# Assay results reported in PubChem BioAssay (NCI).
# About 83,000 compounds went through this panel and 20% of them were active in at least one assay; those are over-represented in the sample as a whole.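 Note: values are percent growth. 100 is the growth of untreated cells, values between 100 and 0 indicate rising inhibition; between -100 and 0 indicates cell death.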 Values without a mark were called inactive. Activity calls are given as the source filed them. How the source made its calls: active means growth percent below 10; inactive means the rest.
# Tested on: MDA-MB-468 breast
# Experiment: NCI-60 one-dose screen, 48 h (100 = growth as untreated, 0 = no growth, -100 = all killed)
# Details: 10 µM unless noted
row,SMILES,growth
1,CCNCC(C)(C)O,115%
2,CC(=O)Oc1cccc(OC(C)=O)c1OC(C)=O,97.6%
3,C#CCn1c(-c2cccc(OCCCCl)c2)nc2c1c(=O)n(C)c(=O)n2C,71.6%
4,CN1CCN(c2cc(F)c(NC3=C(Cl)C(=O)c4ncccc4C3=O)c(F)c2)CC1,-73.9% (active)
5,S=c1cnc2ccccc2[nH]1,108%
6,c1cnc2nc3c(cc2c1)oc1ccccc13,81%
7,N[C@@H](Cc1cn(-c2c3ccccc3nc3ccccc23)nn1)C(=O)O,96.8%
8,COc1ccc(-c2cn(-c3cccc(C(=O)/C=C/c4cc(OC)c(OC)c(OC)c4)c3)c(=O)[nH]2)cc1OC,98.1%
9,COc1ccc(-c2ccc(-c3ccc(C(=N)N)cc3)s2)cc1Cl,-65% (active)
10,CCSc1nc2scc(C)c2c(=O)[nH]1,110%
11,O=S(=O)(c1ccc(NC(=S)NCc2cccnc2)cc1)N1CCCCC1,72.3%
12,O=C1C(SCc2ccccc2)=C(Cl)CN1c1ccc(Cl)cc1,16.3%
13,O=C1C=CN2C(=O)CC=CC2[C@@H]1O (stereo not given in full),110%
14,CCc1cccc(-c2ccccc2)c1,106%
15,N=C(N)c1ccc(-c2cc(Cl)cc(Cl)c2)cn1,78.7%
16,Cc1nc2c(O)cccc2cc1CO,95.2%
17,O=C(O/C(=C/c1ccccc1)C(F)(F)F)c1ccccc1,109%
18,O=Cc1ccc(Cl)c(Cl)c1,119%
19,COc1ccc2c(c1)C(=O)c1c-2c(OCCN(C)C)nc2cc(OC)c(OC)cc12,81.6%
20,C=C(C)[C@@H]1CC[C@]2(C)[C@H](CC=C3[C@@H]4CC(C)(C)CC[C@]4(C(=O)OC)CC[C@]32C)[C@@]1(C)CC/C(N)=N/O,-13% (active)

row,SMILES,growth
1,COc1ccc(/C=N/C2=C(C#N)C(c3ccc(N(C)C)cc3)c3ccc4ccccc4c3O2)cc1 (stereo not given),84.3%
2,CN(C)c1ccc(-c2ccc(-c3ccc(C(=N)N)c(F)c3)s2)cc1,-83.6% (active)
3,O=C(O)c1ccc(-n2cc(/C=N/Nc3ccc(Cl)cc3Cl)c(-c3ccccc3)n2)cc1,79.7%
4,Clc1cccc(Cl)c1/C=C/c1cc(/C=C/c2c(Cl)cccc2Cl)[nH]n1,12.4%
5,COc1ccccc1CNCCCN1C(=O)c2ccc3c4c(ccc(c24)C1=O)C(=O)N(CCCNCCCCNCCCN)C3=O,-84.5% (active)
6,Cn1cnc([N+](=O)[O-])c1S(=O)(=O)Oc1ccc(Cl)cc1,29.8%
7,Cc1ccc(/C=C2\CN(C(=O)CCN3CCC(=NO)CC3)C/C(=C\c3ccc(C)cc3)C2=O)cc1,-54.2% (active)
8,Cc1ccc2[nH]c(=O)c3c(c2c1)OC(N)=C(C#N)C31c2cc(Br)ccc2-c2ccc(Br)cc21,55.4%
9,CN(C)C(CNc1oc(-c2cccc3ccccc23)nc1C#N)c1ccco1 (stereo not given),97%
10,CCc1c2c(nc3ccc(OCc4ccc(B5OC(C)(C)C(C)(C)O5)cc4)cc13)-c1cc3c(c(=O)n1C2)COC(=O)[C@]3(O)CC,-42% (active)
11,NC(=NCCCC1(c2ccccc2)CCCC1)Nc1ccc(Cl)cc1,-83.1% (active)
12,CCOc1cc(-c2ccc[nH]2)[nH]c1/C=C1\N=C(C)C(C(=O)OC)=C1C,-86.9% (active)
13,Cc1cc2ccccc2c2cc3ccccc3cc12,5.23% (active)
14,Oc1ccccc1-c1nnc(CNc2ccc(Cl)cc2)o1,-2.17% (active)
15,Nc1ccc2cc(Br)c3ccccc3c2c1,4.15% (active)
16,COc1ccc(/C=N/NC(=O)c2[nH]c3ccc(Br)cc3c2-c2ccccc2)s1,-24% (active)
17,C=CCNc1ccc2c3c(cccc13)C(=O)N(CC=C)C2=O,60.3%
18,C=C[C@@H]1C[C@@H]2Cc3cc(F)ccc3N1O2,116%
19,Cc1cn(-c2cc(NC(=O)c3cncc(C#Cc4cnc5ccc(OCCCS(C)(=O)=O)nn45)c3)cc(C(F)(F)F)c2)cn1,-22.5% (active)
20,Cc1nc2c(=O)[nH]c(SCC(=O)Nc3cccc(F)c3)nc2[nH]c1=O,98.9%
